The values below come from PubChem BioAssay (NCI).

A short description of assay [1]: NCI Yeast Anticancer Drug Screen. Data for the rad50 strain (AID 155).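 Also: 0% = growth of vehicle-only cultures of the same strain.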 Particulars: S. cerevisiae rad50 strain growth inhibition; at 50.0 µM; hits give high values. The method, boiled down: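 Vehicle-treated cultures provide the reference for the growth inhibition reported for compound-exposed, repair-deficient yeast.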
The nature of assay [2]: NCI Yeast Anticancer Drug Screen. Data for the mec2-1 strain (AID 157). Particulars: S. cerevisiae mec2-1 strain, at 50.0 µM, hits give high values. Summed up:
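Using mec2-1 yeast: add compound, measure growth, express inhibition versus vehicle-treated cultures.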

Assay [3] can be described thus: NCI Yeast Anticancer Drug Screen. Data for the sgs1 mgt1 strain (AID 161).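 Also: 0% = growth of cultures given vehicle only.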 Particulars: S. cerevisiae sgs1 mgt1 strain, at 50.0 µM, hits give high values. The method, boiled down:
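Yeast cells carrying a defined DNA-repair defect were exposed to test compounds. Growth inhibition was measured relative to vehicle-treated controls.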

The nature of assay [4]: NCI Yeast Anticancer Drug Screen. Data for the cln2 rad14 strain (AID 165).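 Also: 0% = growth equal to vehicle treated cultures.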 The note with it: S. cerevisiae cln2 rad14 strain, at 50.0 µM, hits give high values. The method, boiled down:
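Yeast strain cln2 rad14, bearing defects in cell cycle control and DNA repair, serves as the test system; values reflect growth inhibition compared with vehicle.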

Assay [5] can be described thus: NCI Yeast Anticancer Drug Screen. Data for the bub3 strain (AID 167). The note with it: S. cerevisiae bub3 mutant strain, at 50.0 µM, hits give high values. The method, boiled down: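 Mutant yeast screening strain plus compound; vehicle-treated cultures serve as the 0% inhibition reference.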
The nature of assay [6]: NCI Yeast Anticancer Drug Screen. Data for the mlh1 rad18 strain (AID 175). The note with it: S. cerevisiae mlh1 rad18 strain growth inhibition; at 50.0 µM; hits give high values. Summed up: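 Steps: expose repair-defective yeast to compound; measure growth; express inhibition against vehicle-treated controls.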

Values joined by “and” are separate entries in the source; they are usually repeats but may differ in a detail not shown here. Equal entries are not always repeated. About 79,000 compounds went through this panel and 15% of them were active in at least one assay; those are over-represented in the sample as a whole. Values without a mark were called inactive. Active and inactive are the calls of the source. Rule as the data show it: active = growth inhibition above about 70%; inactive = the rest.

In the case of `CC(C)CC(=O)[O-].CC(C)CC(=O)[O-].N.N.N.N.[Co+3].[O-][Cl+3]([O-])([O-])[O-]`, the growth inhibition was -0.8% and -12.4% in assay [1]; 9.7% and 11.6% in assay [2]; -28.9% and -24.1% in assay [3]; 10.3% and 1.35% in assay [4]; 15.8% and -0.6% in assay [5]; -14.5% and 2.55% in assay [6].
For the compound `CC(C)c1cccc(OC(=O)N(C)C=O)c1`, the growth inhibition in assay [1] was -8.1%; in assay [2], 12.7%; in assay [3], -12.8%; in assay [4] it was -46.4%; in assay [5], -21.4%; in assay [6], -1.5%.
In the case of `CCOC(=O)C(=O)CC(=O)[C@H]1CC[C@H]2[C@@H]3CC[C@@H]4C[C@H](O)CC[C@]4(C)[C@H]3C(=O)C[C@]12C`, the growth inhibition is 30.6% in assay [1]; 15.3% in assay [2]; 40.8% in assay [3]; 37.5% in assay [4]; -3.8% in assay [5]; 34.7% in assay [6].
For `COc1cc([N+](=O)[O-])ccc1[As](=O)(O)O`, the growth inhibition in assay [1] was 0%; in assay [2], -4.1%; in assay [3], 8.95%; in assay [4] it was -63.5%; in assay [5], 10.7%; in assay [6] it was -1.05%.
For `NC(=O)C(CBr)NCc1ccccc1` (centres undefined), the growth inhibition was -0.1% in assay [1]; -13.6% in assay [2]; -6.15% in assay [3]; -27.8% in assay [4]; 6.7% in assay [5]; -10.6% in assay [6].
Consider `COC(C(=O)C(O)C(C)O)C1Cc2cc3cc(OC4CC(OC(C)=O)C(OC5CC(O)C(OC)C(C)O5)C(C)O4)cc(O)c3c(O)c2C(=O)C1OC1CC(OC2CC(OC3CC(C)(O)C(OC(=O)C(C)C)C(C)O3)C(O)C(C)O2)C(O)C(C)O1` (centres undefined), for which the growth inhibition in assay [1] was 1.55% and 17.7%; in assay [2], -5.45% and 28.8%; in assay [3] it was -24.6% and 17.3%; in assay [4], 52.5% and 58%; in assay [5], -19.4% and 35.5%; in assay [6] it was 1.2% and 17.1%.
For `O=C(NCCN1CCOCC1)c1ccc2cc(C(=O)N3CC(CCl)c4ccc([N+](=O)[O-])cc43)[nH]c2c1` (centres undefined), the growth inhibition was 88.5% (active) in assay [1]; 92.2% (active) in assay [2]; 88% (active) in assay [3]; 88.8% (active) in assay [4]; 89.8% (active) in assay [5]; 89.9% (active) in assay [6].
Take `[CH3][Sn]([c]1ccccc1)[c]1ccccc1`: the growth inhibition is -4.15% in assay [1]; 2.5% in assay [2]; 2.45% in assay [3]; -11% in assay [4]; 1.2% in assay [5]; -21.4% in assay [6].
As to `COc1ccc(CO)cc1`, the growth inhibition in assay [1] is -1.5%; in assay [2], -10.1%; in assay [3], 11.3%; in assay [4], -12.8%; in assay [5], -17.3%; in assay [6], -13.7%.
Take `CCOP(=S)(OCC)OP(=O)(CC)CC`: the growth inhibition in assay [1] is 3.1%; in assay [2], -10.1%; in assay [3] it was -1.7%; in assay [4], 4.4%; in assay [5], 9.2%; in assay [6], -2.55%.
With `CCN(CCCl)c1cc(CN(C)C)cc(NC(=O)c2cc(C(=O)Nc3cc(CN(C)C)cc(N(CC)CCCl)c3)n(C)n2)c1`, the growth inhibition in assay [1] was 60.2%; in assay [2], -10.3%; in assay [3] it was 27.9%; in assay [4], 20%; in assay [5] it was -3.3%; in assay [6], 3.05%.
Take `CCOC(OCC)c1ccccc1`: the growth inhibition was 7.95% in assay [1]; -5% in assay [2]; -4.95% in assay [3]; -11.9% in assay [4]; 6.6% in assay [5]; 14.2% in assay [6].
`COc1ccc2c3c1OC1C4(OC)CCC5(c6c(O)ccc(O)c64)C(C2)N(C)CCC315` (centres undefined): the growth inhibition in assay [1] was 5.75%; in assay [2], 4%; in assay [3] it was 7.2%; in assay [4], 13.3%; in assay [5], -6.4%; in assay [6], 4.15%.
On to `CC12CC(=O)C3C(CCC4CC=CCC43C)C1CCC2=O` (centres undefined), for which the growth inhibition in assay [1] is 22.1%; in assay [2], -12.5%; in assay [3], 28.1%; in assay [4] it was 5.8%; in assay [5] it was 10%; in assay [6] it was 24.5%.
Regarding `Nc1ncnc(N)n1`, the growth inhibition in assay [1] is -7.3%; in assay [2], -17.1%; in assay [3], 13.3%; in assay [4] it was -28.8%; in assay [5], -2.2%; in assay [6], -9.65%.
With `[Cl][Pt+2][Cl].[NH-]c1ccc(Cl)cc1[NH-]`, the growth inhibition was 9.7% in assay [1]; -11.9% in assay [2]; -3.05% in assay [3]; 8.15% in assay [4]; -11.1% in assay [5]; 7.5% in assay [6].
Regarding `CCCCOC1OCN(C2CCCCC2)CC1(C)C` (centres undefined), the growth inhibition in assay [1] is 13.5%; in assay [2], 28.1%; in assay [3] it was 27.5%; in assay [4], 13.7%; in assay [5], 36.8%; in assay [6], 41.8%.
For the compound `O.O.O=C(O)CC(=O)O.[NH-]C1CCCCC1[NH-].[Pt+2]` (centres undefined), the growth inhibition in assay [1] is -25.4%; in assay [2], -5.3%; in assay [3], -20.4%; in assay [4] it was -18.9%; in assay [5], 2.75%; in assay [6] it was -28.6%.
`CCC1(CC)COP(=S)(S)OC1`: the growth inhibition was 10.8% in assay [1]; -17.8% in assay [2]; -16.9% in assay [3]; 10.1% in assay [4]; -3.5% in assay [5]; -3.2% in assay [6].
